# About 410 (23%) of roughly 1,800 compounds were called active. A selection follows. Entries with a potency or affinity are not part of this list. Values without a mark were called inactive. No rule for the calls is given here.
# Assay: Vero cell cytotoxicity, cytotoxicity control for flavivirus capping enzyme inhibitors (AID 588742)
# Conditions: Vero cells viability, cytotoxicity counter-screen; series mostly up to 40 µM; viability: at the top concentration
row,Compound,viability [%]
1,Cn1c(SCC(=O)N2CCCCC2)nc2cccnc21,101
2,O=C1NC2=C(C(=O)CCC2)C(c2ccccc2[N+](=O)[O-])N1 (stereo not drawn),111
3,Nc1sc2c(c1C(=O)NC1CC1)CCCC2,95.7
4,O=C(CCCN1C(=O)/C(=C/c2ccco2)SC1=S)Nc1cccc(C(=O)O)c1,111
5,COc1ccc(N2CCC(CNC(=S)Nc3c(C)cccc3C)C2)cc1 (stereo not drawn),90.4
6,CC(Cc1cccc(C(F)(F)F)c1)NCCOC(=O)c1ccccc1 (stereo not drawn),112
7,O=C(Cc1cnn(-c2ccccc2)c1)c1ccc(O)c(O)c1O,113
8,Cc1ccc(S(=O)(=O)ON2C(=O)c3ccccc3C2=O)c(C)c1,92.6
9,O=c1c(C(c2ccc(O)cc2)c2c(O)nc3n(c2=O)CCCS3)c(O)nc2n1CCCS2,94.3
10,O=[N+]([O-])c1ccc(Cl)c2c1C1C=CCC1C(c1ccccn1)N2 (stereo not drawn),94.9
11,Cc1c(OCC(=O)NCCCN2CCCC2=O)ccc2c3c(c(=O)oc12)CCCC3,95.5
12,Cc1cc(=O)c2c(o1)C(=O)c1occc1C2=O,101
13,C/C(=C/CCC(C)[C@H]1CC[C@@]2(C)C3=C(CC[C@]12C)[C@@]1(C)CCC(=O)C(C)(C)[C@@H]1CC3)C(=O)O (stereo partly drawn),82.7
14,CCOc1cc(C2CC(=O)N3CN(C4CCCCC4)CSC3=C2C#N)ccc1O (stereo not drawn),95.7
15,N#CC1=C(N)N(c2ccc(Br)cc2)C2=C(C(=O)CCC2)C1c1cccnc1 (stereo not drawn),93.9
16,Cc1[nH]n(-c2ccccc2)c(=O)c1N=Nc1ccccc1C(=O)O,81.8
17,COc1cc(/C=C2\S/C(=N/S(=O)(=O)c3ccccc3)NC2=O)c([N+](=O)[O-])cc1OC,106
18,COc1cc(/C=C2/C(=O)NN(c3cccc(C)c3)C2=O)cc([N+](=O)[O-])c1O,98.2
19,COc1cc(/C=C2/C(=O)NN(c3ccc(F)cc3)C2=O)cc([N+](=O)[O-])c1O,92.3
20,O=C(O)CN1C(=O)/C(=C2\SC(=S)N(C(Cc3ccccc3)C(=O)O)C2=O)c2ccccc21 (stereo not drawn),102
21,O=C(O)c1cnn2c(C(F)(F)F)cc(-c3ccccc3)nc12,92.9
22,O=C1Nc2ccc(Cl)cc2C12Nc1ccccc1-c1nnc(SCc3ccccc3F)nc1O2 (stereo not drawn),102
23,Cc1csc(N/N=C/c2ccc(O)c([N+](=O)[O-])c2)n1,90.3
24,Cc1cc(O)c(C(C)C)cc1N=Cc1ccccc1[N+](=O)[O-],103
25,Cc1ccc(S(=O)(=O)Nc2nc(-c3ccc(F)cc3)cs2)cc1,106
26,CC(=O)c1cc(O)c2ccccc2c1O,94.9
27,Cc1nc(COC(=O)c2cc(O)c3ccccc3c2O)cs1,97.2
28,NC(=O)COc1ccc(/C=C2\C(=O)ON=C2c2ccccc2)cc1,107

# — PubChem BioAssay AID588742 (Southern Research Specialized Biocontainment Screening …, 2011)
